Inconclusive results are not listed. The source made the active and inactive calls. Calls follow the shape of the dose curve; as a rule, active = well fitted cell-killing curve with a large enough effect; inconclusive = small, poorly fitted or top-dose-only effect, or effect the other way; inactive = no such curve, though single readings can be large or run the other way.
Also: nearly all actives have a fitted effect of over 30% in size.
Potency is read from the fitted curve at half-maximal effect.

The first experiment can be described thus: Quantitative High-Throughput drug screen in 47 multiple myeloma cell lines against the NCATS MIPE library collection: PCM6_Riken cell viability assay (AID 1919870). As to conditions: CellTiter-Glo ATP, 48 h; series mostly up to 45.8 µM. The method in brief:
(§1)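 qHTS format: cells plated (500/well), pin-dosed with MIPE 4.0 compounds, kept 48 h at 37 °C. Readout was CellTiter-Glo luminescence, median RLU.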
In general terms: In ATP-based viability assays light output follows the ATP content of the culture.
With `O=C(NC1CCOCC1)c1ccc(-c2cc(-c3cn[nH]c3-c3ccccn3)ccn2)cc1`, the Potency entry was “inactive”. For `O=c1cc(-c2cccc3c2Sc2ccccc2S3)oc(N2CCOCC2)c1`, the Potency is 14.8 µM (active). The same measure, in the same setting: for `C=CCc1ccc(O)c(-c2ccc(O)c(CC=C)c2)c1` the value was 20.9 µM (active); for `O=c1ccn([C@@H]2O[C@H](CO)[C@H](O)[C@H]2O)c(=O)[nH]1`, “inactive”; for `C[N+](C)(C)CC(=O)O`, “inactive”. Regarding `Clc1ccc(CCC(Cn2ccnc2)Sc2c(Cl)cccc2Cl)cc1` (stereo not drawn), the Potency was 18.7 µM (active).

Regarding `O=C1c2c(O)cc(O)cc2O[C@H](c2cc(O)c(O)c(O)c2)[C@H]1O`, the Potency result is “inactive”. As for `O=C1Nc2ccc(Cl)cc2C(C#CC2CC2)(C(F)(F)F)O1` (stereo not drawn), the Potency was 23.5 µM (active). Take `O=C1NC(=O)C(=Cc2ccc3c(c2)OC(F)(F)O3)S1`: the Potency was 4.18 µM (active). In the case of `CN(C)Cc1ccc(-c2nc3cccc4c3n2CCNC4=O)cc1`, the Potency was 14.8 µM (active). The same measure, in the same setting: with `O=c1cc(N2CCOCC2)oc2c(-c3cccc4c3sc3ccccc34)cccc12` the figure was 8.33 µM (active). Regarding `CO[C@@H](C(=O)N1Cc2[nH]nc(NC(=O)c3ccc(N4CCN(C)CC4)cc3)c2C1)c1ccccc1`, the Potency is 26.4 µM (active). With `Cc1ccc(F)c(NC(=O)Nc2ccc(-c3cccc4[nH]nc(N)c34)cc2)c1`, the Potency was 23.5 µM (active). The same measure, in the same setting: with `CCOC1OC(=O)C[C@H]1NC(=O)[C@@H]1CCCN1C(=O)[C@@H](NC(=O)c1ccc(N)c(Cl)c1)C(C)(C)C` (stereo partly drawn) the entry was “inactive”; with `O=C1NC(=O)C(=Cc2ccc(-c3ccc(F)cc3)o2)S1`, 7.43 µM (active); with `NC(=O)c1ccc2nc(-c3ccc(Oc4ccc(Cl)cc4)cc3)[nH]c2c1`, “inactive”.

With `Cc1cnc(C(=O)O)c[n+]1[O-]`, the Potency result was “inactive”. Same read-out and setting: for `CCS(=O)(=O)N1CC(CC#N)(n2cc(-c3ncnc4[nH]ccc34)cn2)C1` the value was 5.9 µM (active). On the same count and under the same terms, with `O=C(O)c1ccc(-c2cc3cccnc3c(-c3ccc4nonc4c3)n2)cc1` the figure was 29.6 µM (active); with `O=c1c(O)c(-c2ccc(O)cc2)oc2cc(O)cc(O)c12`, 18.7 µM (active); with `CC=CCC=CCCC(=O)[C@H]1O[C@@H]1C(N)=O`, 20.9 µM (active).

In the case of `CCNc1cc(NC2CCC(O)CC2)nc(Nc2ccc3c(ccn3Cc3ccccc3)c2)n1` (stereo not drawn), the Potency was 20.9 µM (active). On the same count and under the same terms, for `O=C(O)C=Cc1ccc(O)c(O)c1` the value was “inactive”.

A further experiment in a line: Quantitative High-Throughput drug screen in 47 multiple myeloma cell lines against the NCATS MIPE library collection: RPMI8226_ATCC cell viability assay (AID 1919871). As to conditions: RPMI8226 myeloma viability, CellTiter-Glo ATP luminescence, 48 h; series mostly up to 45.8 µM. The method in brief: as §1
As to `OC[C@H]1O[C@@H](n2cnc3c2NC=NC[C@@H]3O)C[C@H]1O`, the Potency result was “inactive”. As for `N#CC(=C(N)Sc1ccccc1N)C(C#N)=C(N)Sc1ccccc1N`, the Potency is 10.5 µM (active).

For `COC(=O)C1=CO[C@@H](O)[C@@H]2C(CO)=CC[C@@H]12`, the Potency was 20.9 µM (active).

Take `Cc1ccc([C@@H]2O[C@H](CO)[C@@H](O)[C@H](O)[C@@H]2O)cc1Cc1ccc(-c2ccc(F)cc2)s1`: the Potency entry is “inactive”. As to `O=C(CCc1ccc(O)cc1)c1c(O)cc(O)cc1O[C@@H]1O[C@H](CO)[C@H](O)[C@H](O)[C@H]1O`, the Potency entry is “inactive”. Consider `COc1ccc(-n2c(C)c([N+](=O)[O-])c3ccc(O)cc32)cc1`, for which the Potency result is “inactive”. On to `O=C(NOCC(O)CO)c1cc(Br)c(F)c(F)c1Nc1ccc(I)cc1F` (stereo not drawn), for which the Potency entry was “inactive”. As to `CC[C@@H]1C=C(C)C[C@H](C)C[C@H](OC)[C@H]2O[C@@](O)(C(=O)C(=O)N3CCCC[C@@H]3C(=O)O[C@H](C(C)=C[C@@H]3CC[C@H](Cl)[C@H](OC)C3)[C@H](C)[C@@H](O)CC1=O)[C@H](C)C[C@H]2OC`, the Potency is 18.7 µM (active). Regarding `NC(=O)c1cccc(-c2cc(Nc3ccc(OC(F)(F)F)cc3)ncn2)c1`, the Potency entry was “inactive”. `O=C(O)C(O)Cc1ccc(O)c(O)c1` (stereo not drawn): the Potency is 26.4 µM (active). Turning to `N#C[C@H]1C[C@H]2C[C@@H]2N1C(=O)[C@@H](N)C12CC3CC(CC(O)(C3)C1)C2`, the Potency entry is “inactive”. Same read-out and setting: with `COc1ccc2c(Oc3ccc(NC(=O)c4c(C)n(CC(C)(C)O)n(-c5ccccc5)c4=O)cc3F)ccnc2c1` the figure was 23.5 µM (active); with `Oc1ccc(C2=Cc3ccc(O)cc3OC2)cc1`, 5.9 µM (active); with `CN(C)C1CCN(C(=O)c2ccc(NC(=O)Nc3nc(N4CCOCC4)nc(N4CCOCC4)n3)cc2)CC1`, 0.0093 µM (active).

As for `O=C(O)[C@H]1O[C@H](Oc2cc3oc(-c4ccccc4)cc(=O)c3c(O)c2O)[C@H](O)[C@@H](O)[C@H]1O`, the Potency was 4.69 µM (active).

The next experiment is described as follows: Quantitative High-Throughput drug screen in 47 multiple myeloma cell lines against the NCATS MIPE library collection: OPM2_DSMZ cell viability assay (AID 1919872). As to conditions: OPM2 myeloma viability, CellTiter-Glo ATP luminescence, 48 h; series mostly up to 45.8 µM. Summed up:
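Luminescent ATP measurement with CellTiter-Glo gives viability, scaled between DMSO-only wells (100%) and media-only wells (0%). Cells, 500 per well, faced library compounds for 48 hours at 37C.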
On to `OC[C@H]1O[C@@H](n2cnc3c2NC=NC[C@@H]3O)C[C@H]1O`, for which the Potency entry was “inactive”. Same read-out and setting: with `N#CC(=C(N)Sc1ccccc1N)C(C#N)=C(N)Sc1ccccc1N` the entry was “inactive”. As to `O=C1c2c(O)cc(O)cc2O[C@H](c2cc(O)c(O)c(O)c2)[C@H]1O`, the Potency was 18.7 µM (active).

Turning to `O=C1NC(=O)C(=Cc2ccc3c(c2)OC(F)(F)O3)S1`, the Potency entry is “inactive”. In the case of `CCOC1OC(=O)C[C@H]1NC(=O)[C@@H]1CCCN1C(=O)[C@@H](NC(=O)c1ccc(N)c(Cl)c1)C(C)(C)C` (stereo partly drawn), the Potency result was “inactive”.

Turning to `O=C(CCc1ccc(O)cc1)c1c(O)cc(O)cc1O[C@@H]1O[C@H](CO)[C@H](O)[C@H](O)[C@H]1O`, the Potency is 9.35 µM (active).

As to `COc1ccc(-n2c(C)c([N+](=O)[O-])c3ccc(O)cc32)cc1`, the Potency result was “inactive”. On the same count and under the same terms, with `O=C(NOCC(O)CO)c1cc(Br)c(F)c(F)c1Nc1ccc(I)cc1F` (stereo not drawn) the entry was “inactive”; with `CC[C@@H]1C=C(C)C[C@H](C)C[C@H](OC)[C@H]2O[C@@](O)(C(=O)C(=O)N3CCCC[C@@H]3C(=O)O[C@H](C(C)=C[C@@H]3CC[C@H](Cl)[C@H](OC)C3)[C@H](C)[C@@H](O)CC1=O)[C@H](C)C[C@H]2OC`, “inactive”; with `O=C1NC(=O)C(=Cc2ccc(-c3ccc(F)cc3)o2)S1`, “inactive”. As to `NC(=O)c1cccc(-c2cc(Nc3ccc(OC(F)(F)F)cc3)ncn2)c1`, the Potency is 16.6 µM (active). As to `O=C(O)C(O)Cc1ccc(O)c(O)c1` (stereo not drawn), the Potency was 11.8 µM (active). For the compound `N#C[C@H]1C[C@H]2C[C@@H]2N1C(=O)[C@@H](N)C12CC3CC(CC(O)(C3)C1)C2`, the Potency entry was “inactive”. Consider `CN(C)C1CCN(C(=O)c2ccc(NC(=O)Nc3nc(N4CCOCC4)nc(N4CCOCC4)n3)cc2)CC1`, for which the Potency was 0.0209 µM (active). Regarding `O=C(O)C=Cc1ccc(O)c(O)c1`, the Potency result is “inactive”.

(Values after PubChem BioAssay (NCATS).)
